This note sets out measurements from PubChem BioAssay.

A short description of experiment [1]: inhibitors of TNFa-induced NFkB p65 translocation, primary screen, imaging, HUVEC, MLSMR starter and 10KST1 sets (AID 438;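 active = inhibition above 20% together with a positive visual image hit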;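 also: compound added about 3h40 before a 20 min TNFalpha stimulation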;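 as to inhibition: signal is the nuclear over cytoplasmic p65 intensity ratio per well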). The following applies: HUVEC TNFa-induced p65 nuclear translocation; cell count: measured here: nuclei count (cytotoxicity indicator), at 2.08 µM; inhibition: at 2 µM, stronger effect = higher value, 0% TNFa-plus-vehicle, 100% no-TNFa wells.
The nature of experiment [2]: inhibitors of mutant huntingtin aggregation, primary screen, imaging, exon1htt(103Q)mCFP cells, high-content imaging (AID 483;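 active = visual image review flags a hit and inhibition of aggregation exceeds 20%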;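 also: compound exposure lasted 3 days before fixation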;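 as to nuclei count: percent of the per-plate median nuclei count of sample wells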). Conditions: exon1htt(103Q)mCFP cell line, aggregate imaging, at 2 µM; inhibition of aggregation: stronger effect = higher value; nuclei count: measured here: cell count, toxicity.
A short description of experiment [3]: inhibitors of E-selectin induction by TNFa, primary screen, imaging, HUVEC, immunofluorescence, MLSMR starter and 10KST1 sets (AID 487).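 As to inhibition: signal is fraction of cell area covered by stained E-selectin grains.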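 As to nuclei count: 100% = median nuclei count of all wells on the same plate.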 The following applies: HUVEC TNFalpha-induced E-selectin immunofluorescence imaging, at 2 µM; inhibition: stronger effect = higher value; nuclei count: measured here: cell number, toxicity.
Experiment [4] addresses Voltage-gated potassium channel subunit beta-2 (Rattus norvegicus) (UniProt P62483). The experiment can be described thus: KvBeta enzyme negative modulators, primary screen, biochemical, NADPH fluorescence (AID 622;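 active = fluorescence slope higher than the sample average by over 3 SD, cut at about -0.22 in these data, passing the limit was not always enough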;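 also: slope of raw intensity against log time taken from 70 to 1610 s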). The following applies: recombinant KvBeta, 4-cyanobenzaldehyde reduction, at 10 µM, stronger effect = higher value.
Experiment [5] has the same target. The experiment can be described thus: KvBeta positive modulators, primary screen, biochemical, NADPH fluorescence (AID 623;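 active = NADPH fluorescence slope more negative than the mean of all samples by about 3 SD, 99.7% confidence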;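 also: fluorescence intensity change per second fitted from 20 to 320 s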). The following applies: Recombinant KvBeta, NADPH fluorescence decrease slope, 10 min; at 10 µM; stronger effect = lower value.
Experiment [6] deals with Alpha-2C adrenergic receptor (Homo sapiens) (UniProt P18825). The experiment can be described thus: modulators of alpha2C/GIRK thallium flux, primary screen, cell-based, HEK293 alpha2C/GIRK1/2 (AID 624;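 active = fluorescence slope after compound addition differing from the mean of all screened samples at 99.7% confidence, in either direction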;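 also: slope of fluorescence ratio to pre-addition baseline per second over 15 to 24 s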). The following applies: thallium flux BTC fluorescence, at 10 µM, actives lie on both sides.
Alpha-2C adrenergic receptor (Homo sapiens), sequence (P18825 whole entry, looked up): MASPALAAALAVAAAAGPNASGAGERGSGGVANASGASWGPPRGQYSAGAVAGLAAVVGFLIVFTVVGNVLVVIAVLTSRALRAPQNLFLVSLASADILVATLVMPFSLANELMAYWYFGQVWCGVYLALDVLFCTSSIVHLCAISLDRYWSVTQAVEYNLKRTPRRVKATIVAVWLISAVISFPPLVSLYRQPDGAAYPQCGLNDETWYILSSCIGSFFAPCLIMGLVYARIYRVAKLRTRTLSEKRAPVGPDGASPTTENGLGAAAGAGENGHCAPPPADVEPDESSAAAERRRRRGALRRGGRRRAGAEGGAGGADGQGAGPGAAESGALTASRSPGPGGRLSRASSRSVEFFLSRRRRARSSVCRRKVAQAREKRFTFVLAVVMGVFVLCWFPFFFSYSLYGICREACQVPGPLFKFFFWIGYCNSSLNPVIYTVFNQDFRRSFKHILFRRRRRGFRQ
The nature of experiment [7]: inhibitors of Sendai virus-induced IRF3 signaling, primary screen, TLR/RLR signaling modifier project, cell-based, Sendai virus stimulus, luciferase, 10K MLSCN set (AID 602276;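 active = inhibition at or above 50% at 10 µM; inactive = inhibition below 50%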;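 also: firefly luciferase from ISG56 promoter only with Renilla not read in this screen; 0% = Sendai virus plus DMSO and 100% = medium plus DMSO without virus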). The following applies: HEK293 RL24 IRF3 luciferase reporter, at 10 µM, stronger effect = higher value.
Experiment [8] is described as follows: inhibitors of poly I:C-induced TLR3 signaling, primary screen, cell-based, poly I:C stimulus, luciferase, 10K MLSCN set (AID 602277;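 active = inhibition of the reporter signal at or above 50%; inactive = inhibition below 50%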). Conditions: HEK293-TLR3 RL24 IRF3 luciferase reporter, at 10 µM, stronger effect = higher value.

Activity calls are given as the source filed them.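 The calls were made as follows, unless noted: active = visually confirmed hit in the image check and inhibition above 20%; inconclusive = visually confirmed hit but inhibition not above 20%; inactive = no visual hit in the image check.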

Voltage-gated potassium channel subunit beta-2 (Rattus norvegicus), sequence (P62483 whole entry, looked up): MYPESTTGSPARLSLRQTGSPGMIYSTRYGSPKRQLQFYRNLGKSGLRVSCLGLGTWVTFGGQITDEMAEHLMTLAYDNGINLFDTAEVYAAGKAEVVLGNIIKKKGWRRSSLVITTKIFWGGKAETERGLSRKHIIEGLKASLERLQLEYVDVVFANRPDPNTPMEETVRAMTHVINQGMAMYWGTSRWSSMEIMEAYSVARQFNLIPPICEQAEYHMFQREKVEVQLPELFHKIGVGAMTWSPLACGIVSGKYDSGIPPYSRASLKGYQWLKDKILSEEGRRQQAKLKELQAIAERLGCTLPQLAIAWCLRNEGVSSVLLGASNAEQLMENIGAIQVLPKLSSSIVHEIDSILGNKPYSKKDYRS

Take `COc1ccc(N2CCN(C(c3ccccc3)c3sc4nc(C)nn4c3O)CC2)cc1` (stereo not drawn): in experiment [1], the cell count came out at 694. The inhibition in experiment [1] is -12.9% (inactive); in experiment [3], -21.7% (inactive); in experiment [7], 8.1% (inactive); in experiment [8], 11.1% (inactive). Moreover, in experiment [2], the inhibition of aggregation is -0.9% (inactive). Further, the results for the nuclei count in experiment [2] and in experiment [3] were 112% and 96.4%, respectively. In addition, the fluorescence slope in experiment [4] was -0.452 (inactive). In addition, the NADPH fluorescence slope in experiment [5] is -4.8e-05 (inactive). For the same molecule, the slope in experiment [6] is 0.00526 (inactive).

With `COC(=O)c1sccc1NC(=O)c1csc(C)c1`, the cell count in experiment [1] came out at 406. For the same molecule, the inhibition in experiment [1] is -5.4% (inactive); in experiment [3], -42.1% (inactive); in experiment [7], 18.7% (inactive); in experiment [8], 36.8% (inactive). For the same molecule, the inhibition of aggregation in experiment [2] was 0.6% (inactive). In addition, the nuclei count in experiment [2] turned out to be 88%; in experiment [3] it was 123%. In addition, in experiment [4], the fluorescence slope is -0.384 (inactive). Also, the NADPH fluorescence slope in experiment [5] was -0.000107 (inactive). Further, the slope in experiment [6] was 0.00657 (inactive).

`c1cc2c(cc1Nc1nc(-c3ccc4c(c3)OCO4)cs1)OCCO2`: in experiment [1], the cell count was found to be 351. Moreover, the inhibition is 0.4% (inactive) in experiment [1], -36.9% (inactive) in experiment [3], -63.5% (inactive) in experiment [7] and -126% (inactive) in experiment [8]. Besides, the inhibition of aggregation in experiment [2] was 10% (inactive). In addition, the nuclei count in experiment [2] was determined as 104%; in experiment [3], 118%. The fluorescence slope in experiment [4] was -0.188 (inactive). In experiment [5], the NADPH fluorescence slope was -2.8e-06 (inactive). Further, the slope in experiment [6] was 0.00387 (inactive).

As for `Cc1ccc(C(C(=O)NC2CCCCC2)N(C(=O)c2csnn2)C2CCCC2)o1` (stereo not drawn), the cell count in experiment [1] turned out to be 514. In addition, the inhibition in experiment [1] was -8.3% (inactive); in experiment [3], -68.9% (inactive); in experiment [7], 14.4% (inactive); in experiment [8], 47.6% (inactive). Moreover, the inhibition of aggregation in experiment [2] was -9.5% (inactive). Moreover, the nuclei count in experiment [2] came out at 103%; in experiment [3] it was 112%. Moreover, in experiment [4], the fluorescence slope was -0.547 (inactive). In addition, in experiment [5], the NADPH fluorescence slope was 1.5e-05 (inactive). The slope in experiment [6] is 0.00533 (inactive).

In the case of `COc1ccc(C2C(C(=O)N3CCCC3)c3cc(OC)c(OC)cc3C(=O)N2C)cc1` (stereo not drawn), the cell count in experiment [1] amounted to 583. Further, the inhibition in experiment [1] is -21.8% (inactive); in experiment [3], -71.5% (inactive); in experiment [7], 3.19% (inactive); in experiment [8] it was 12.2% (inactive). The inhibition of aggregation in experiment [2] is 7.8% (inactive). The nuclei count in experiment [2] came out at 111%; in experiment [3], 115%. Further, the fluorescence slope in experiment [4] was -0.544 (inactive). The NADPH fluorescence slope in experiment [5] was -5.3e-05 (inactive). For the same molecule, the slope in experiment [6] was 0.00513 (inactive).

As for `O=C(OCC(=O)c1ccc[nH]1)c1ccc(S(=O)(=O)N2CCCCC2)cc1`, the cell count in experiment [1] is 314. The inhibition was 22.9% (inactive) in experiment [1], -31.1% (inactive) in experiment [3], 2.97% (inactive) in experiment [7] and 29.4% (inactive) in experiment [8]. In experiment [2], the inhibition of aggregation is 1.5% (inactive). The nuclei count turned out to be 96.8% in experiment [2] and 98% in experiment [3]. In addition, the fluorescence slope in experiment [4] was -0.444 (inactive). Further, in experiment [5], the NADPH fluorescence slope is -4.5e-05 (inactive). Also, the slope in experiment [6] is 0.00419 (inactive).

`O=C(CCN1C(=O)c2ccccc2C1=O)N1CCN(C(=O)c2ccccc2)CC1`: the cell count in experiment [1] turned out to be 548. For the same molecule, the inhibition in experiment [1] is 2.5% (inactive); in experiment [3], -145% (inactive); in experiment [7], 9.17% (inactive); in experiment [8], 19.5% (inactive). Moreover, in experiment [2], the inhibition of aggregation was 7.3% (inactive). Further, the nuclei count was 98.2% in experiment [2] and 118% in experiment [3]. In experiment [4], the fluorescence slope is -0.491 (inactive). The NADPH fluorescence slope in experiment [5] is -4.1e-05 (inactive). In experiment [6], the slope is 0.00673 (inactive).

Consider `CCOc1ccc(N(CC(=O)Nc2cccc(OC)c2)S(=O)(=O)c2c(C)noc2C)cc1`, for which the cell count in experiment [1] was determined as 490. Also, the inhibition is -7.9% (inactive) in experiment [1], -27% (inactive) in experiment [3], 24.2% (inactive) in experiment [7] and 22.1% (inactive) in experiment [8]. The inhibition of aggregation in experiment [2] is 18.7% (inactive). Further, the nuclei count is 67% in experiment [2] and 109% in experiment [3]. Further, in experiment [4], the fluorescence slope was -0.518 (inactive). For the same molecule, the NADPH fluorescence slope in experiment [5] is -2.7e-05 (inactive). In addition, the slope in experiment [6] was 0.00799 (inactive).

In the case of `Cc1cc(NC(=O)c2cnn3c(C(F)F)cc(C4CC4)nc23)no1`, the cell count in experiment [1] is 747. For the same molecule, the inhibition in experiment [1] was -3.3% (inactive); in experiment [3], 27.3% (inactive); in experiment [7], 9.48% (inactive); in experiment [8], 19.3% (inactive). For the same molecule, the inhibition of aggregation in experiment [2] was 23% (inactive). Also, the nuclei count came out at 100% in experiment [2] and 98.5% in experiment [3]. Moreover, the fluorescence slope in experiment [4] was -0.486 (inactive). The NADPH fluorescence slope in experiment [5] is -3.5e-05 (inactive). For the same molecule, in experiment [6], the slope was 0.00638 (inactive).

With `C=CCNC(=O)CSc1nc2sc(C)c(C)c2c(=O)[nH]1`, the cell count in experiment [1] came to 590. Besides, the inhibition in experiment [1] is -3.4% (inactive); in experiment [3], 5.1% (inactive); in experiment [7], 9.71% (inactive); in experiment [8], 21.7% (inactive). The inhibition of aggregation in experiment [2] is 13.2% (inactive). For the same molecule, the nuclei count is 91.2% in experiment [2] and 112% in experiment [3]. In experiment [4], the fluorescence slope is -0.556 (inactive). The NADPH fluorescence slope in experiment [5] is -3.3e-05 (inactive). In addition, in experiment [6], the slope was 0.00731 (inactive).

In the case of `Cn1c(SCC(=O)N2CCN(c3cccc(Cl)c3)CC2)nnc1-c1ccncc1`, the cell count in experiment [1] was found to be 689. The inhibition in experiment [1] is -5.1% (inactive); in experiment [3], -92% (inactive); in experiment [7], 1.74% (inactive); in experiment [8], -27.2% (inactive). For the same molecule, in experiment [2], the inhibition of aggregation is -15% (inactive). Also, the nuclei count in experiment [2] is 104%; in experiment [3] it was 142%. Besides, the fluorescence slope in experiment [4] was -0.373 (inactive). The NADPH fluorescence slope in experiment [5] is 2.3e-06 (inactive). Moreover, in experiment [6], the slope was 0.00664 (inactive).

On to `CC(C)OCCCNC(=O)c1cc2c(s1)CS(=O)(=O)C2`, for which the cell count in experiment [1] stood at 215. Besides, the inhibition in experiment [1] was 1.9% (inactive); in experiment [3], 25.9% (inactive); in experiment [7], 5.68% (inactive); in experiment [8], 5.21% (inactive). Also, the inhibition of aggregation in experiment [2] was 7.5% (inactive). The nuclei count is 80.8% in experiment [2] and 103% in experiment [3]. The fluorescence slope in experiment [4] was -0.352 (inactive). For the same molecule, the NADPH fluorescence slope in experiment [5] was -5.6e-05 (inactive). The slope in experiment [6] was 0.0057 (inactive).

With `CCN(Cc1ccccc1)C(c1ccncc1)c1nnnn1C(C)(C)C` (stereo not drawn), the cell count in experiment [1] was determined as 618. For the same molecule, the inhibition was 11.6% (inactive) in experiment [1], -42.3% (inactive) in experiment [3], 17.8% (inactive) in experiment [7] and 21.6% (inactive) in experiment [8]. Also, the inhibition of aggregation in experiment [2] is -32% (inactive). In addition, the nuclei count in experiment [2] was 122%; in experiment [3], 116%. In experiment [4], the fluorescence slope is -0.606 (inactive). For the same molecule, the NADPH fluorescence slope in experiment [5] was -3.2e-05 (inactive). In experiment [6], the slope is 0.0048 (inactive).
